Assay [1] can be described thus: Quantitative highthroughput screen to assess conditional lethalithy of NOMO1 cells grown in RPMI1640 with untreated serum (RPMI+s) (AID 1963876).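 For viability: 100% = DMSO wells and 0% = empty wells without cells.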 Note: nearly all actives have a fitted effect of over 35% in size. Note: potency is the fitted concentration of half-maximal effect. An outline of the steps:
(§1)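 Each medium arm—HPLM with 10% dialyzed FBS, or RPMI1640 with 5 mM glucose and 10% untreated or dialyzed FBS—was screened against an 11-point, 3-fold compound titration for 48 h at 37 °C, with CellTiter-Glo luminescence as endpoint.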

A short description of assay [2]: Quantitative highthroughput screen to assess conditional lethalithy of NOMO1 cells grown in RPMI1640 with dialyzed fetal bovine serum (RPMI+ds) (AID 1963877).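 For viability: series mostly up to about 46 µM; 100% = DMSO control wells and 0% = empty wells.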 Note: nearly all actives have a fitted effect of over 30% in size. Note: potency is the fitted concentration of half-maximal effect. An outline of the steps:
as §1

A short description of assay [3]: Quantitative highthroughput screen to assess conditional lethalithy of NOMO1 cells grown in Human Plasma-Like Medium with dialyzed fetal bovine serum (HPLM+ds) (AID 1963878).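 For viability: 100% = DMSO wells and 0% = empty wells on each plate.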 Note: nearly all actives have a fitted effect of over 35% in size. Note: potency is the fitted concentration of half-maximal effect. An outline of the steps:
as §1

Assay [4] can be described thus: Quantitative highthroughput screen to assess conditional lethalithy of P12 Ichikawa cells grown in Human Plasma-Like Medium with dialyzed fetal bovine serum (HPLM+ds) (AID 1963879). For viability: series mostly up to about 46 µM. Note: nearly all actives have a fitted effect of over 35% in size. Note: potency is the fitted concentration of half-maximal effect. The conditions noted are these: Potency: viability. An outline of the steps:
as §1

The nature of assay [5]: Quantitative highthroughput screen to assess conditional lethalithy of P12 Ichikawa cells grown in RPMI1640 with dialyzed fetal bovine serum (RPMI+ds) (AID 1963880).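 For viability: 100% = DMSO wells and 0% = empty wells on each plate.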 Note: nearly all actives have a fitted effect of over 35% in size. Note: potency is the fitted concentration of half-maximal effect. To be noted: Potency: P12-Ichikawa viability. An outline of the steps:
as §1

The nature of assay [6]: Quantitative highthroughput screen to assess conditional lethalithy of P12 Ichikawa cells grown in RPMI1640 with untreated serum (RPMI+s) (AID 1963881).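 For viability: series mostly up to about 46 µM; 100% = DMSO wells and 0% = empty wells without cells.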 Note: nearly all actives have a fitted effect of over 35% in size. Note: potency is the fitted concentration of half-maximal effect. To be noted: Potency: viability. An outline of the steps:
as §1

Assay [7] is described as follows: Quantitative highthroughput screen to assess conditional lethalithy of SEM cells grown in Human Plasma-Like Medium with dialyzed fetal bovine serum (HPLM+ds) (AID 1963882). For viability: series mostly up to about 46 µM. Note: nearly all actives have a fitted effect of over 35% in size. Note: potency is the fitted concentration of half-maximal effect. An outline of the steps: as §1
A short description of assay [8]: Quantitative highthroughput screen to assess conditional lethalithy of SEM cells grown in RPMI1640 with unreated serum (RPMI+s) (AID 1963883).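 For viability: 100% = DMSO wells and 0% = empty wells without cells.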 Note: nearly all actives have a fitted effect of over 35% in size. Note: potency is the fitted concentration of half-maximal effect. An outline of the steps:
as §1

A short description of assay [9]: Quantitative highthroughput screen to assess conditional lethalithy of SEM cells grown in RPMI1640 with dialyzed fetal bovine serum (RPMI+ds) (AID 1963884).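 For viability: series mostly up to about 46 µM; 100% = DMSO control wells and 0% = empty wells without cells.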 Note: nearly all actives have a fitted effect of over 35% in size. Note: potency is the fitted concentration of half-maximal effect. An outline of the steps: as §1
A short description of assay [10]: Cellular viability qHTS for adrenocortical cancer (ACC) cell line SW-13 (AID 1963989).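 Note: cells grown in serum-free medium with ITS supplement; % is set by controls: 0 for no effect and ±100 for the full control effect; nearly all actives have a fitted effect of over 65% in size.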 The conditions noted are these: SW-13 ACC cells viability, CellTiter-Glo, 48 h; activity (max response): stronger effect = lower value. An outline of the steps: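 SW-13 cells in ITS-supplemented serum-free DMEM were plated overnight, then exposed for 48 h at 37C to compound titrations (up to 46 uM final). Viability was read by CellTiter-Glo luminescence; four-parameter logistic fits gave IC50 and efficacy.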
In general terms: qHTS replaces the single test concentration by a dilution series.

Inconclusive results are not listed. Some structures have more than one record in an assay (separate samples or runs), and their calls can disagree. Activity calls are given as the source filed them. Calls come from the whole dose curve; as a rule, active = well fitted curve in the direction sought with a large enough effect; inconclusive = small, poorly fitted or top-dose-only effect, or another doubt; inactive = no such curve, though single readings can be large; an effect the other way counts as inactive or inconclusive.

These results are taken from PubChem BioAssay (NCATS).

Consider `Cc1nc(NC(=O)N2CCC[C@@H]2C(N)=O)sc1-c1csc(C(C)(C)C)n1`, for which the Potency in [1] is 2350 nM (active); in assay [2], 1.66 µM (active); in assay [3], 1480 nM (active); in assay [4], 1660 nM (active); in [5] it was 2350 nM (active); in [6] it was 1660 nM (active). Moreover, the figures for the Potency in assay [7] and in [8] were 1050 nM (active) and 743 nM (active), respectively.

On to `CCC(=O)OCC(=O)[C@@]1(OC(=O)CC)[C@@H](C)C[C@@H]2[C@H]3CCC4=CC(=O)C=C[C@]4(C)[C@@]3(F)[C@@H](O)C[C@@]21C`, for which the Potency is 7430 nM (active) in assay [1]; 5.9 µM (active) in [2]; 1660 nM (active) in [3]; 5900 nM (active) in [4]; 2350 nM (active) in assay [5]; 4690 nM (active) in assay [6].

As for `COc1cc([C@H]2Oc3cc([C@H]4Oc5cc(O)cc(O)c5C(=O)[C@H]4O)ccc3O[C@H]2CO)ccc1O`, the Potency result in [1], in assay [2], in assay [3], in assay [4], in assay [5] and in [6] was “inactive” each time.

Consider `CNC[C@@H](O)[C@@H](O)[C@H](O)[C@H](O)CO`, for which the Potency entry in assay [1], in [2], in [4], in [5] and in assay [6] was “inactive” each time. Also, in assay [3], the Potency is 526 nM (active).

`Nc1ncnc2c1ncn2[C@@H]1O[C@@H](CO)[C@H](O)[C@H]1O`: the Potency entry in [1], in assay [2], in assay [3], in assay [4], in assay [5] and in assay [6] was “inactive” in each case.

Turning to `CN[C@@H]1C[C@H]2O[C@@](C)([C@H]1OC)n1c3ccccc3c3c4c(c5c6ccccc6n2c5c31)C(=O)N[C@H]4O`, the Potency in assay [1] was 833 nM (active); in assay [2] it was 1.05 µM (active); in [3], 590 nM (active); in assay [4], 743 nM (active); in assay [5], 590 nM (active); in assay [6], 418 nM (active). For the same molecule, the Potency in assay [7] was 332 nM (active); in [8] it was 332 nM (active); in assay [9] it was 526 nM (active).

Regarding `CC=C(C(=CC)c1ccc(O)cc1)c1ccc(O)cc1`, the Potency result in assay [1], in assay [2], in assay [3], in assay [4], in [5] and in assay [6] was “inactive” throughout. Further, the Potency entry in assay [7] is “inactive”.

For the molecule `CC[C@]1(O)C[C@@H]2CN(CCc3c([nH]c4ccccc34)[C@@](C(=O)OC)(c3cc4c(cc3OC)N(C=O)[C@@H]3C45CCN4CC=C[C@](CC)([C@H]45)[C@@H](OC(C)=O)[C@]3(O)C(=O)OC)C2)C1` (some centres undefined), the Potency result in assay [1], in assay [2], in assay [3], in [4] and in assay [5] was “inactive” in each case.

For the molecule `CCCCC(C=O)NC(=O)C(CC(C)C)NC(=O)OCc1ccccc1` (centres undefined), the Potency result in assay [1], in assay [2], in assay [3] and in [4] was “inactive” in each case.

Turning to `CC=C1NC(=O)[C@H]2CSSCCC=C[C@H](CC(=O)N[C@H](C(C)C)C(=O)N2)OC(=O)[C@H](C(C)C)NC1=O`, the Potency in assay [1] was 41.8 nM (active); in assay [2] it was 0.0526 µM (active); in [3], 37.2 nM (active); in [4] it was 37.2 nM (active); in assay [5] it was 37.2 nM (active); in assay [6], 37.2 nM (active). The Potency in assay [7] is 37.2 nM (active); in assay [8], 29.6 nM (active); in assay [9], 37.2 nM (active).

Consider `CCCCCCCc1ccc(CCc2cccc(O)c2C(=O)O)cc1`, for which the Potency result in assay [1], in [2], in assay [3], in assay [4], in assay [5] and in assay [6] was “inactive” in each case.

Consider `CCCCCOC(=O)Nc1nc(=O)n([C@@H]2O[C@H](C)[C@@H](O)C2O)cc1F` (some centres undefined), for which the Potency entry in [1], in [2], in assay [3], in [4], in assay [5] and in assay [6] was “inactive” throughout. Moreover, the Potency entry in [7], in assay [8] and in assay [9] was “inactive” each time.

On to `CS[C@H]1SC[C@@H]2C(=O)N(C)[C@H](C(C)C)C(=O)OC[C@H](NC(=O)c3cnc4ccccc4n3)C(=O)N[C@H](C)C(=O)N(C)[C@@H]1C(=O)N(C)[C@H](C(C)C)C(=O)OC[C@H](NC(=O)c1cnc3ccccc3n1)C(=O)N[C@H](C)C(=O)N2C`, for which the Potency is 20.9 nM (active) in [1]; 0.0209 µM (active) in [2]; 14.8 nM (active) in assay [3]; 20.9 nM (active) in assay [4]; 10.5 nM (active) in assay [5]; 14.8 nM (active) in [6]. Besides, the values for the Potency in assay [7] and in assay [8] were 3.7 nM (active) and 2.6 nM (active), respectively.

As for `C[C@@H]1[C@H](C)CC[C@]2(C(=O)O)CC[C@]3(C)C(=CC[C@@H]4[C@@]5(C)C[C@@H](O)[C@H](O)[C@@](C)(CO)[C@H]5CC[C@]43C)[C@@H]12`, the Potency result in assay [1], in [2], in assay [3], in assay [4] and in [5] was “inactive” throughout.

As to `CC[C@H]1OC(=O)[C@H](C)C(=O)[C@H](C)[C@@H](O[C@H]2O[C@H](C)C[C@H](N(C)C)[C@@H]2O)[C@](C)(OC)C[C@@H](C)C(=O)[C@H](C)[C@H]2N(CCCCn3cnc(-c4cccnc4)c3)C(=O)O[C@]12C`, the Potency entry in [1], in assay [2], in [3], in [4], in [5] and in [6] was “inactive” each time. Besides, the Potency entry in assay [7], in assay [8] and in assay [9] was “inactive” in each case.

On to `COc1cc2ncn(-c3cc(OCc4ccccc4S(C)(=O)=O)c(C#N)s3)c2cc1OC`, for which the Potency result in [1], in [2], in [3], in assay [4], in [5] and in [6] was “inactive” throughout. The Potency entry in assay [7], in assay [8] and in assay [9] was “inactive” in each case. Moreover, the activity (max response) in [10] was -11.8% (inactive).

Take `CC(C=CC1=C(C)CCCC1(C)C)=CC=CC(C)=CC(=O)O`: the Potency result in assay [1], in assay [3], in assay [4], in assay [5], in assay [6] and in assay [7] was “inactive” in each case. Also, the Potency entry in [8] and in assay [9] was “inactive” throughout. Moreover, the Potency in [2] was 833 nM (active) and inactive.

For `O=C1NC(=O)C(=Cc2ccc3nccnc3c2)S1`, the Potency result in assay [1], in [2], in assay [3], in assay [4], in assay [5] and in [6] was “inactive” throughout. The Potency entry in assay [7], in assay [8] and in assay [9] was “inactive” in each case.

On to `C[C@H](Cn1cnc2c(N)ncnc21)OCP(=O)(O)O`, for which the Potency result in assay [1], in assay [2], in assay [3], in [4], in [5] and in assay [6] was “inactive” throughout. The Potency entry in assay [7], in [8] and in assay [9] was “inactive” each time.

Regarding `CCC(CC)[C@H](NC(C)=O)[C@@H]1[C@H](O)[C@@H](C(=O)O)C[C@@H]1N=C(N)N`, the Potency entry in assay [1], in [2], in [3], in [4], in assay [5] and in [6] was “inactive” in each case. Moreover, the Potency entry in assay [7], in [8] and in [9] was “inactive” in each case.
